{"source": "PubChem BioAssay AID1159580", "about": "(chemical genetic matrix, 2015)", "test": "chemical genetic growth profiling, strain panel (AID 1159580);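 note: tested at 20 µM; growth read once vehicle control cultures reached saturation at 30 °C; 1 = growth at the plate median or of vehicle wells; lower values mean less growth of the strain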", "settings": "S. cerevisiae deletion strains, growth OD", "note": "Several values for one entry are separate records, joined by “and”; a condition that tells them apart may be missing. Equal values may be shown once. Screen size: about 5,500 compounds; about 2,000 (36%) were called active. About 18% were inconclusive and are not listed. Some of the results follow. Values without a mark were called inactive. Cut-off read from the data, not from the text of the source: active = normalized growth mostly below about 0.91 (no sharp cut-off); inconclusive = no clear call, values can overlap the other calls; inactive = mostly above about 0.92."}
{"smiles": "ClC1C(Cl)C(Cl)C(Cl)C(Cl)C1Cl", "note": "(stereo unspecified)", "values": [{"measurement": "normalized growth", "setting": "locus YAL013W, strain DEP1, hits give low values", "result": 0.981}, {"measurement": "normalized growth", "setting": "locus YAL021C, strain ccr4, hits give low values", "result": 0.997}, {"measurement": "normalized growth", "setting": "locus YAL026C, strain drs2, hits give low values", "result": 0.988}, {"measurement": "normalized growth", "setting": "locus YAL030W, strain snc1, hits give low values", "result": 0.98}, {"measurement": "normalized growth", "setting": "locus YBL061C, strain skt5, hits give low values", "result": 0.965}, {"measurement": "normalized growth", "setting": "locus YBR009C, strain hhf1, hits give low values", "result": "0.831 (active)"}, {"measurement": "normalized growth", "setting": "locus YBR021W, strain FUR4, hits give low values", "result": 0.985}, {"measurement": "normalized growth", "setting": "locus YBR023C, strain chs3, hits give low values", "result": 0.965}, {"measurement": "normalized growth", "setting": "locus YBR171W, strain sec66, hits give low values", "result": 0.956}, {"measurement": "normalized growth", "setting": "locus YBR229C, strain ROT2, hits give low values", "result": 0.962}, {"measurement": "normalized growth", "setting": "locus YBR231C, strain swc5, hits give low values", "result": 0.913}, {"measurement": "normalized growth", "setting": "locus YBR279W, strain paf1, hits give low values", "result": 0.971}, {"measurement": "normalized growth", "setting": "locus YCL011C, strain gbp2, hits give low values", "result": 0.931}, {"measurement": "normalized growth", "setting": "locus YCL016C, strain dcc1, hits give low values", "result": "0.898 (active)"}, {"measurement": "normalized growth", "setting": "locus YCL029C, strain bik1, hits give low values", "result": "0.906 (active)"}, {"measurement": "normalized growth", "setting": "locus YCL061C, strain MRC1, hits give low values", "result": "0.894 (active)"}, {"measurement": "normalized growth", "setting": "locus YCL069W, strain vba3, hits give low values", "result": 0.986}, {"measurement": "normalized growth", "setting": "locus YCR088W, strain abp1, hits give low values", "result": 0.965}, {"measurement": "normalized growth", "setting": "locus YDL005C, strain med2, hits give low values", "result": 1.01}, {"measurement": "normalized growth", "setting": "locus YDL035C, strain GPR1, hits give low values", "result": 0.976}, {"measurement": "normalized growth", "setting": "locus YDL040C, strain nat1, hits give low values", "result": 0.986}, {"measurement": "normalized growth", "setting": "locus YDL074C, strain BRE1, hits give low values", "result": 0.939}, {"measurement": "normalized growth", "setting": "locus YDL101C, strain DUN1, hits give low values", "result": 0.964}, {"measurement": "normalized growth", "setting": "locus YDL134C, strain PPH21, hits give low values", "result": 0.963}, {"measurement": "normalized growth", "setting": "locus YDL185W, strain tfp1, hits give low values", "result": 0.926}, {"measurement": "normalized growth", "setting": "locus YDL192W, strain arf1, hits give low values", "result": 0.942}, {"measurement": "normalized growth", "setting": "locus YDR001C, strain nth1, hits give low values", "result": 0.964}, {"measurement": "normalized growth", "setting": "locus YDR069C, strain doa4, hits give low values", "result": 0.989}, {"measurement": "normalized growth", "setting": "locus YDR101C, strain arx1, hits give low values", "result": 0.956}, {"measurement": "normalized growth", "setting": "locus YDR137W, strain rgp1, hits give low values", "result": "0.606 (active)"}, {"measurement": "normalized growth", "setting": "locus YDR150W, strain NUM1, hits give low values", "result": 0.942}, {"measurement": "normalized growth", "setting": "locus YDR159W, strain sac3, hits give low values", "result": "0.703 (active)"}, {"measurement": "normalized growth", "setting": "locus YDR162C, strain NBP2, hits give low values", "result": 0.969}, {"measurement": "normalized growth", "setting": "locus YDR195W, strain ref2", "result": 1.07}, {"measurement": "normalized growth", "setting": "locus YDR297W, strain sur2, hits give low values", "result": 0.97}, {"measurement": "normalized growth", "setting": "locus YDR318W, strain mcm21, hits give low values", "result": 0.926}, {"measurement": "normalized growth", "setting": "locus YDR334W, strain swr1, hits give low values", "result": 0.976}, {"measurement": "normalized growth", "setting": "locus YDR335W, strain msn5, hits give low values", "result": 1}, {"measurement": "normalized growth", "setting": "locus YDR388W, hits give low values", "result": 0.935}, {"measurement": "normalized growth", "setting": "locus YDR392W, strain spt3, hits give low values", "result": "0.295 (active)"}, {"measurement": "normalized growth", "setting": "locus YDR502C, strain sam2, hits give low values", "result": 0.937}, {"measurement": "normalized growth", "setting": "locus YEL003W, strain gim4, hits give low values", "result": 0.982}, {"measurement": "normalized growth", "setting": "locus YEL037C, strain rad23, hits give low values", "result": 0.973}, {"measurement": "normalized growth", "setting": "locus YEL061C, strain CIN8 (second series), hits give low values", "result": 0.99}, {"measurement": "normalized growth", "setting": "locus YEL061C, strain CIN8, hits give low values", "result": 0.953}, {"measurement": "normalized growth", "setting": "locus YER015W, strain faa2, hits give low values", "result": 0.982}, {"measurement": "normalized growth", "setting": "locus YER016W, strain bim1, hits give low values", "result": 0.98}, {"measurement": "normalized growth", "setting": "locus YER110C, hits give low values", "result": 0.935}, {"measurement": "normalized growth", "setting": "locus YER111C, strain swi4, hits give low values", "result": 0.933}, {"measurement": "normalized growth", "setting": "locus YER155C, strain BEM2 (second series), hits give low values", "result": "0.306 (active)"}, {"measurement": "normalized growth", "setting": "locus YER155C, strain BEM2, hits give low values", "result": 0.959}, {"measurement": "normalized growth", "setting": "locus YER167W, strain BCK2, hits give low values", "result": "0.84 (active)"}, {"measurement": "normalized growth", "setting": "locus YFR010W, strain ubp6, hits give low values", "result": 0.983}, {"measurement": "normalized growth", "setting": "locus YGL078C, strain dbp3, hits give low values", "result": 0.933}, {"measurement": "normalized growth", "setting": "locus YGL086W, strain mad1, hits give low values", "result": 0.933}, {"measurement": "normalized growth", "setting": "locus YGL167C, strain pmr1, hits give low values", "result": 0.974}, {"measurement": "normalized growth", "setting": "locus YGL173C, strain kem1, hits give low values", "result": 0.96}, {"measurement": "normalized growth", "setting": "locus YGL227W, strain vid30, hits give low values", "result": 0.954}, {"measurement": "normalized growth", "setting": "locus YGL240W, strain doc1, hits give low values", "result": "0.774 (active)"}, {"measurement": "normalized growth", "setting": "locus YGL248W, strain PDE1, hits give low values", "result": 0.954}, {"measurement": "normalized growth", "setting": "locus YGL253W, strain hxk2, hits give low values", "result": 0.976}, {"measurement": "normalized growth", "setting": "locus YGR078C, strain PAC10, hits give low values", "result": 0.954}, {"measurement": "normalized growth", "setting": "locus YGR135W, strain pre9, hits give low values", "result": 0.947}, {"measurement": "normalized growth", "setting": "locus YGR229C, strain SMI1, hits give low values", "result": 0.954}, {"measurement": "normalized growth", "setting": "locus YGR252W, strain gcn5, hits give low values", "result": 1.12}, {"measurement": "normalized growth", "setting": "locus YHR013C, strain ard1, hits give low values", "result": 0.866}, {"measurement": "normalized growth", "setting": "locus YHR027C, strain rpn1, hits give low values", "result": 0.988}, {"measurement": "normalized growth", "setting": "locus YHR030C, strain SLT2, hits give low values", "result": "0.945 and 0.982"}, {"measurement": "normalized growth", "setting": "locus YHR079C, strain IRE1 (second series), hits give low values", "result": 0.927}, {"measurement": "normalized growth", "setting": "locus YHR079C, strain IRE1, hits give low values", "result": 0.985}, {"measurement": "normalized growth", "setting": "locus YHR094C, strain hxt1, hits give low values", "result": "0.923 (active)"}, {"measurement": "normalized growth", "setting": "locus YHR129C, strain ARP1, hits give low values", "result": 0.958}, {"measurement": "normalized growth", "setting": "locus YHR142W, strain chs7, hits give low values", "result": "0.805 (active)"}, {"measurement": "normalized growth", "setting": "locus YHR200W, strain rpn10, hits give low values", "result": 0.922}, {"measurement": "normalized growth", "setting": "locus YIL066C, strain RNR3, hits give low values", "result": 0.955}, {"measurement": "normalized growth", "setting": "locus YIL073C, strain SPO22, hits give low values", "result": 0.906}, {"measurement": "normalized growth", "setting": "locus YIL125W, strain kgd1, hits give low values", "result": "0.906 (active)"}, {"measurement": "normalized growth", "setting": "locus YIR030C, strain dcg1, hits give low values", "result": 0.945}, {"measurement": "normalized growth", "setting": "locus YJL092W, strain hpr5, hits give low values", "result": 0.95}, {"measurement": "normalized growth", "setting": "locus YJL095W, strain BCK1 (second series), hits give low values", "result": 0.931}, {"measurement": "normalized growth", "setting": "locus YJL095W, strain BCK1, hits give low values", "result": "0.871 and 0.984"}, {"measurement": "normalized growth", "setting": "locus YJL115W, strain asf1, hits give low values", "result": 1.01}, {"measurement": "normalized growth", "setting": "locus YJL129C, strain trk1, hits give low values", "result": "0.783 (active)"}, {"measurement": "normalized growth", "setting": "locus YJL134W, strain LCB3, hits give low values", "result": 0.955}, {"measurement": "normalized growth", "setting": "locus YJL154C, strain vps35, hits give low values", "result": 0.982}, {"measurement": "normalized growth", "setting": "locus YJL164C, strain tpk1, hits give low values", "result": 0.925}, {"measurement": "normalized growth", "setting": "locus YJL166W, strain qcr8, hits give low values", "result": "0.728 (active)"}, {"measurement": "normalized growth", "setting": "locus YJL168C, strain set2, hits give low values", "result": 0.943}, {"measurement": "normalized growth", "setting": "locus YJL187C, strain SWE1 (second series), hits give low values", "result": 0.959}, {"measurement": "normalized growth", "setting": "locus YJR043C, strain POL32, hits give low values", "result": 0.965}, {"measurement": "normalized growth", "setting": "locus YJR066W, strain TOR1, hits give low values", "result": 0.939}]}
